# Assay results reported in PubChem BioAssay.
# Where “and” joins values, the source holds several entries; their conditions need not be identical. Equal entries are not always repeated. Calls of active or inactive are those of the source. Rule as the data show it, unless noted: active = parasite load remaining mostly below about 12% (no sharp cut-off); inactive = mostly above about 10%.
# Columns and labels:
# [1] = liver-stage malaria parasite growth inhibition, primary screen, cell-based, HepG2, luciferase luminescence, HepG2 viability (AID 624349);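 also: 100% = mean of DMSO negative control wells on the same plate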; conditions: P. berghei liver stage in HepG2, luciferase luminescence, concentration not given here; parasite load remaining: stronger effect = lower value; viability: measured here: HepG2 viability without parasites
# [2] = stimulators of nuclear beta-catenin in C2C12, primary screen, imaging, WNT3A-conditioned medium, mouse C2C12, NPC library (AID 1117326; in the data active = nuclear beta-catenin stimulation mostly above about 4.2%, no sharp cut-off; inactive = mostly below about 10%); conditions: stronger effect = higher value
# [3] = stimulators of insulin release from INS-1E, primary screen, cell-based, 5 mM glucose, NPC library (AID 1117329;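 active = compound raises insulin release from rat beta cells at 5 mM glucose, no numeric limit stated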); conditions: rat INS-1E insulin secretion, at 10 µM, stronger effect = higher value
# [4] = growth inhibition of GSK3B-pretreated HCT116 cells – cell-based, CellTiter-Glo, 0.2 to 20 µM (AID 1117336;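 active = compounds lowering colon cancer cell viability after pretreatment blocking the GSK3B kinase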); conditions: HCT116 viability after GSK3B inhibitor, at 20 µM, stronger effect = higher value
# [5] = inhibition of endothelial tube formation, primary screen, imaging, VEGF stimulated, CD31 staining, tube area, NPC library (AID 1117340;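 active = compound that reduces growth-factor-driven endothelial tube area in a mixed cell culture, no cutoff stated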); conditions: VEGF-stimulated ADSC/ECFC co-culture, at 10 µM, stronger effect = higher value
# [6] = glucagon-like peptide 1 release enhancers, primary assay, NCI-H716 cell line, NPC library (AID 1117341;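 active = compound raises GLP1 secretion from the human gut endocrine cells, with no numeric limit stated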); conditions: NCI-H716 cells, at 10 µM, stronger effect = higher value
# [7] = HCT116 colon cancer cell growth inhibition, primary screen, CellTiter-Glo luminescence, NPC library (AID 1117342;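 active = compounds that lower survival of HCT116 colon cancer cells in the luminescence readout, no numeric limit stated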); conditions: at 20 µM (top of the series)
# [8] = CellTiter-Glo luminescent readout of SW480 viability loss, NPC library primary (AID 1117343;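 active = compounds that lower viability of the colon cancer cells in the luminescence readout, with no numeric limit stated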); conditions: CellTiter-Glo luminescence; at 20 µM (top of the series) unless noted
# [9] = decreased DLD-1 cellular survival, CellTiter-Glo luminescent readout, NPC compound collection, primary HTS (AID 1117346;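 active = compounds that lower survival of DLD-1 colon cancer cells in the luminescence readout, no cutoff given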); conditions: DLD-1 viability, CellTiter-Glo luminescence; at 20 µM (top of the series)
# [10] = differential killing of epithelial or mesenchymal cells, primary screen, imaging, PC-3E GFP, TEM4-18 mCherry, co-culture (AID 1345086;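 active = compounds killing one labelled cell type while sparing the other, by normalised counts and ratio limits, not self-fluorescent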;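 as to all read-outs here: cells exposed to compound for 72 h before imaging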;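 as to red/green cell ratio (normalised): normalised mesenchymal count divided by normalised epithelial count so high means epithelial killing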); conditions: imaging cell counts, at 1 µM; for red/green cell ratio (normalised): actives lie on both sides, counts scaled to control wells, 1 = unselective
# [11] = sensitizers of A549 cells to miR-34 induction, primary screen, imaging, A549 dox-inducible miR-34, nuclei and caspase counts (AID 1347080;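 active = compounds whose cell count with miR-34 switched on is under 0.7 times the count with it off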); conditions: A549 miR-34 inducible, Hoechst nuclei count, 48 h
# [12] = survival rescue of mitochondrial mutant cells in low glucose, primary screen, MELAS cybrids, Rieske KO mouse fibroblasts, CellTiter-Glo (AID 1508586;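 active = mean z-score across replicates of 1.96 or higher in either the MELAS or the Rieske mutant cell line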;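 also: z relative to plate mean and SD of compound and empty wells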)
# [13] = biological target: NAD(+) hydrolase SARM1 (Homo sapiens) (UniProt Q6SZW1); test: SARM1 TIR NADase inhibitors, cell lysate, NAD-Glo luminescence (AID 1508614;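 active = compound whose remaining NAD level is above about 45 nM, limit read from the data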;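 also: higher remaining NAD means stronger inhibition of SARM1 NADase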); conditions: SAM-TIR HEK293T lysate NADase, at 1 µM, stronger effect = higher value
# [14] = hESC survival regulators, cell-based (AID 493140; call rule not given here;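 also: cells exposed to compounds for four days before counting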); conditions: human embryonic stem cell survival screen; stronger effect = higher value
# [15] = measured here: epithelial PC-3E GFP cell survival
# [16] = measured here: mesenchymal TEM4-18 mCherry cell survival
# [17] = stronger effect = lower value, cell number ratio, induced over uninduced
# [18] = measured here: relative caspase fold change +Dox/-Dox
# [19] = measured here: total cells with miR-34 induction, stronger effect = lower value
# [20] = measured here: total cells without miR-34 induction
# [21] = MELAS cybrid survival, CellTiter-Glo 48 h, stronger effect = higher value
# [22] = Rieske KO mouse fibroblast survival, CellTiter-Glo 72 h
# Sequence of NAD(+) hydrolase SARM1 (Homo sapiens) (Q6SZW1 whole entry, looked up): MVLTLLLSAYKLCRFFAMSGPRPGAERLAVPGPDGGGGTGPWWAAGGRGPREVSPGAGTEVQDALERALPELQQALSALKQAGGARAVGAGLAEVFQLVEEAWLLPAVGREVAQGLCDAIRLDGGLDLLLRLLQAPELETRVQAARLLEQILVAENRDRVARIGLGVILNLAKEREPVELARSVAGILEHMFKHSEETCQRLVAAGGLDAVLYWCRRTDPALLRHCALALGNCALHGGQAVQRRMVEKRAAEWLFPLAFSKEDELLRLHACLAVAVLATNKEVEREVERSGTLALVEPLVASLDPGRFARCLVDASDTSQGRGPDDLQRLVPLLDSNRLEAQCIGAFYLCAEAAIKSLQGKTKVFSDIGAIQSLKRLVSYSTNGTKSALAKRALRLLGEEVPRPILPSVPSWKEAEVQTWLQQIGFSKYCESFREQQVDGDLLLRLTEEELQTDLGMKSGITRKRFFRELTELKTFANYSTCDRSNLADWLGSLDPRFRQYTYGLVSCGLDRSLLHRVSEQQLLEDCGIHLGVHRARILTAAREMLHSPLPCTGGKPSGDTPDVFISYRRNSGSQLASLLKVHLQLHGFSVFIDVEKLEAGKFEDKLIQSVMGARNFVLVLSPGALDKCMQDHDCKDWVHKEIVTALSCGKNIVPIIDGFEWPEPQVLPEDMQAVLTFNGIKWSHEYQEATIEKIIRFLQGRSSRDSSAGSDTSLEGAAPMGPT
structure (smiles),measurement,setting,value
O=C(Oc1cccc2cccnc12)c1ccccc1,parasite load remaining,[1],41.2% (inactive)
same,viability,[1],102%
same,nuclear beta-catenin stimulation,[2]; at 10 µM,19.8% (inactive)
same,nuclear beta-catenin stimulation,"[2]; stimulation, at 2 µM",0.5%
same,insulin secretion stimulation,[3],-2.2% (inactive)
same,viability decrease,[4],23.6% (inactive)
same,tube area decrease,[5],-21.4% (inactive)
same,GLP1 secretion stimulation,[6],0.9% (inactive)
same,inhibition of viability,[7],27.1% (inactive)
same,viability decrease (inhibition),[8],22.8% [at 2 µM] (inactive)
same,viability decrease (inhibition),[9],-5.55% (inactive)
same,red/green cell ratio (normalised),[10],1 (inactive)
same,normalised cell number,[10]; [15],1.14
same,normalised cell number,[10]; [16],1.13
same,fold change,[11]; [17],0.805 (inactive)
same,fold change,[11]; [18],5.26
same,cell count,[11]; [19],10400
same,cell count,[11]; [20],12900
same,z-score,[12]; [21],0.276 (inactive)
same,z-score,[12]; [22],0.498
same,remaining NAD,[13],10 nM (inactive)
O=C(CCCN1CCC(O)(c2ccc(Br)cc2)CC1)c1ccc(F)cc1,survival,[14],1.83 (inactive)
same,parasite load remaining,[1],37.2% (inactive) and 72.5% (inactive) and 17.9% (inactive)
same,viability,[1],92.9% and 75.9% and 90.4%
same,nuclear beta-catenin stimulation,[2]; at 10 µM,10.3% (inactive)
same,nuclear beta-catenin stimulation,"[2]; stimulation, at 2 µM",1.8%
same,insulin secretion stimulation,[3],5.6% (active)
same,viability decrease,[4],-4.9% (inactive)
same,tube area decrease,[5],24.2% (inactive)
same,GLP1 secretion stimulation,[6],2.1% (inactive)
same,inhibition of viability,[7],46.1% (inactive)
same,viability decrease (inhibition),[8],93.1% (active)
same,viability decrease (inhibition),[9],54.3% (active)
same,red/green cell ratio (normalised),[10],0.73 (inactive)
same,normalised cell number,[10]; [15],1.27
same,normalised cell number,[10]; [16],0.93
same,fold change,[11]; [17],0.861 (inactive) and 0.851 (inactive)
same,fold change,[11]; [18],1.31 and 4.03
same,cell count,[11]; [19],8070 and 10200
same,cell count,[11]; [20],9380 and 12000
same,z-score,[12]; [21],0.333 (inactive)
same,z-score,[12]; [22],0.0415
same,remaining NAD,[13],10 nM (inactive)
CNCCc1ccccn1,survival,[14],9.67 (inactive)
same,parasite load remaining,[1],177% (inactive) and 67% (inactive) and 40.9% (inactive)
same,viability,[1],106% and 76.5% and 92.3%
same,nuclear beta-catenin stimulation,[2]; at 10 µM,0.2% (inactive)
same,nuclear beta-catenin stimulation,"[2]; stimulation, at 2 µM",1.8%
same,insulin secretion stimulation,[3],-0.8% (inactive)
same,viability decrease,[4],5.6% (inactive)
same,tube area decrease,[5],-1.2% (inactive)
same,GLP1 secretion stimulation,[6],-0.6% (inactive)
same,inhibition of viability,[7],-13.4% (inactive)
same,viability decrease (inhibition),[8],-3.4% (inactive)
same,viability decrease (inhibition),[9],1.9% (inactive)
same,red/green cell ratio (normalised),[10],1.06 (inactive)
same,normalised cell number,[10]; [15],1.06
same,normalised cell number,[10]; [16],1.12
same,fold change,[11]; [17],0.848 (inactive) and 0.92 (inactive) and 0.919 (inactive)
same,fold change,[11]; [18],1.09 and 0.698 and 1.77
same,cell count,[11]; [19],9020 and 8170 and 11700
same,cell count,[11]; [20],10600 and 8880 and 12700
same,z-score,[12]; [21],-0.325 (inactive) and 0.341 (inactive)
same,z-score,[12]; [22],-0.163 and 0.19
same,remaining NAD,[13],10 nM (inactive)
CN(C(=O)C(Cl)Cl)c1ccc(OC(=O)c2ccco2)cc1,survival,[14],6 (inactive)
same,parasite load remaining,[1],89.8% (inactive) and 59.5% (inactive)
same,viability,[1],98.9% and 106%
same,nuclear beta-catenin stimulation,[2]; at 10 µM,16.4% (inactive)
same,nuclear beta-catenin stimulation,"[2]; stimulation, at 2 µM",2.6%
same,insulin secretion stimulation,[3],0.3% (inactive)
same,viability decrease,[4],-11.8% (inactive)
same,tube area decrease,[5],13.6% (inactive)
same,GLP1 secretion stimulation,[6],0.9% (inactive)
same,inhibition of viability,[7],-9.5% (inactive)
same,viability decrease (inhibition),[8],4.3% (inactive)
same,viability decrease (inhibition),[9],-2.6% (inactive)
same,red/green cell ratio (normalised),[10],1.01 (inactive)
same,normalised cell number,[10]; [15],0.98
same,normalised cell number,[10]; [16],0.99
same,fold change,[11]; [17],0.855 (inactive) and 0.819 (inactive)
same,fold change,[11]; [18],1.35 and 4.27
same,cell count,[11]; [19],9270 and 10300
same,cell count,[11]; [20],10800 and 12500
same,z-score,[12]; [21],0.57 (inactive)
same,z-score,[12]; [22],-0.472
same,remaining NAD,[13],10 nM (inactive)
